Compound activity: PubChem, National Center for Advancing Translational Sciences (NCATS)
EPAC1 ag: EPAC1 (human) agonism. O95398. EPAC1 agonist qHTS, biochemical assay; response scale: 100% = response to 6.5 mM cAMP. Potency, µM (series often up to 154 µM), without a hit: top-dose activation, hits mostly activators. 360,000 compounds, 0.073% hits. AID 720707; further: potency means the concentration at half of the fitted maximal effect; nearly all actives have a fitted effect of over 60% in size
Target sequence (O95398 whole entry, looked up): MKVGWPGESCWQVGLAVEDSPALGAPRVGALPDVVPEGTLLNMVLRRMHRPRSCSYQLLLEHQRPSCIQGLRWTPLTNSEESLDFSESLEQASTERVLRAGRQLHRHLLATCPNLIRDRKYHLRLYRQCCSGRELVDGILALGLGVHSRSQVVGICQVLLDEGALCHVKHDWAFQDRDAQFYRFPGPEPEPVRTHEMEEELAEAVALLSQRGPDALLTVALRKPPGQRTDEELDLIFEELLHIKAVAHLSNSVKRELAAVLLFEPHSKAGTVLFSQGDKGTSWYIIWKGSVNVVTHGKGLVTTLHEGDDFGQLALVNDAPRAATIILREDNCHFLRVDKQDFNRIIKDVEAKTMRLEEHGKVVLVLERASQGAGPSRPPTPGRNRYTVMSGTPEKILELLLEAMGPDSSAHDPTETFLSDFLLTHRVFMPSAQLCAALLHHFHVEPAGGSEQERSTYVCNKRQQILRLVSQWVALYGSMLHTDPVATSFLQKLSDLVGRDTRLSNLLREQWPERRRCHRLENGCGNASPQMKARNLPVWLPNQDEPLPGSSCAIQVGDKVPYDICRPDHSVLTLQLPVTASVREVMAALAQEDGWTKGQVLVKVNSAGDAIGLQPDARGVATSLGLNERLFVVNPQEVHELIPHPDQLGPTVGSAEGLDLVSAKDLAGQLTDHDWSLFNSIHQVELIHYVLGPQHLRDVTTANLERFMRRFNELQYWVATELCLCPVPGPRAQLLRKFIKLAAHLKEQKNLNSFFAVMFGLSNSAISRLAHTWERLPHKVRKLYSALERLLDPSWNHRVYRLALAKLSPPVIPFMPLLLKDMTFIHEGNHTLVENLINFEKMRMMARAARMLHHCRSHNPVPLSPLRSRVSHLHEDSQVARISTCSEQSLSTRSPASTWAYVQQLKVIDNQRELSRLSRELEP
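EPAC1 100 nM, Rap1B–BODIPY-GDP 250 nM, unlabeled GDP 50 uM; compound titration; 5 min RT; kinetic read ex480/em540 at 5-min intervals ×30 min; data normalized to 6.5 mM cAMP agonist control.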
KCNH2 3.1 inh: inhibitors of human KCNH2 3.1 potassium channel isoform; U2OS KCNH2 3.1, thallium flux FluxOr; stronger effect = lower value; activity change, % (tested at about 1.8 µM); 340,000 compounds, 0.95% hits; AID 720553;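 active means maximum activity change below -70%; inconclusive means maximum activity change from -70% to -50%; inactive means maximum activity change above -50%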;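 further: thallium influx rate constant from kinetic fluorescence after stimulation buffer; on the % scale 0 is the no-effect control and ±100 the full control effect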
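Thallium flux via FluxOr fluorescence (Red40 quencher, 45 min loading) in U2OS cells virally expressing the KCNH2 3.1 isoform (1.77 x 10^8 /mL virus, overnight at 37 C). Rate constants from 2-min kinetic reads post-stimulation, normalised to positive and negative controls.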
hERG WT inh: KCNH2 (human, wildtype) channel inhibition; Q12809; U2OS, BacMam KCNH2, thallium flux FluxOr; stronger effect = lower value; activity change, % at 1.84 µM; 340,000 compounds, 0.37% hits;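 active means maximum activity change below -70%; inconclusive means maximum activity change between -70% and -50%; inactive means maximum activity change above -50%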; further: on the % scale 0 is the no-effect control and ±100 the full control effect
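U2OS cells were transduced with wild-type KCNH2 virus (2.03 x 10^8 / mL) for 4 h at room temperature, then cultured overnight at 37 C. Thallium flux was read with FluxOr dye. Rate constants were normalized to DMSO controls.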
EPAC2 agonist: agonists of human EPAC2 (RAPGEF4); Q8WZA2; EPAC2 activation, biochemical qHTS; response scale: 100% = 6.5 mM cAMP response; Potency, µM (doses to about 154 µM), without a hit: at the top dose activation, usual class: activators; 360,000 compounds, 0.079% hits; AID 720711; further: potency means the concentration at half of the fitted maximal effect; nearly all actives have a fitted effect of over 50% in size
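EPAC2 (100 nM) mixed with Rap1B loaded with BODIPY-GDP (250 nM) plus 50 uM unlabeled GDP; compounds pinned in, 5 min RT, then read every 5 min for 30 min (ex 480, em 540 nm). Normalized to cAMP control.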
EPAC2 antagonist: blocks human EPAC2 exchange factor. Q8WZA2. EPAC2 GEF exchange of Rap1B-BODIPY-GDP, fluorescence. Potency, µM (top dose mostly 114 µM), without a hit: at the top dose activity, negative = inhibition, most hits filed as inhibitors. 360,000 compounds, 0.18% hits. AID 720708; further: potency means the concentration at half of the fitted maximal effect; on the % scale 0 is the no-effect control and ±100 the full control effect; nearly all actives have a fitted effect of over 45% in size
EPAC1 antag: blocks human EPAC1 exchange factor; 360,000 compounds, 0.14% hits; Potency, µM (top dose mostly 115 µM), for inactives: top-dose activity change, negative = inhibition, actives largely listed as inhibitors; EPAC1 GEF assay, Rap1b-BODIPY-GDP exchange fluorescence; O95398; AID 720709;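 further: potency means the concentration at half of the fitted maximal effect; plate controls were vehicle for no effect and positive control for full effect; nearly all actives have a fitted effect of over 50% in size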
* hit, by the source's call; i = inactive; ? = inconclusive; . = no result shown. Hits are enriched below; roughly 1.4% of the tested compounds scored in any of these assays. Unless noted, the call rests on the fitted dose curve; in most records, active means well fitted curve in the direction sought with a large enough effect; inconclusive means small, poorly fitted or top-dose-only effect, or another doubt; inactive means no such curve, though single readings can be large; an effect the other way counts as inactive or inconclusive.

SMILES	EPAC1 ag	KCNH2 3.1 inh	hERG WT inh	EPAC2 agonist	EPAC2 antagonist	EPAC1 antag
O=C(/C=C/c1ccc([N+](=O)[O-])cc1)Nc1cccc(C(=O)Nc2ccccc2C(=O)O)c1	-3.4%	-3.5	5.0	-3.3%	20.9%	28.2µM*
Clc1nc2ccccc2cc1-c1nnn(-c2ccccc2Br)n1	-13.4%	-13.3	-73.2*	3.5%	1.5%	-7.6%
COc1ccccc1Nc1nc(N)nc(CN2CCCCCC2)n1	1.0%	-18.6	-2.6	7.0%	-3.5%	4.6%
O=C(NCc1ccccc1)c1ccc(-c2ccc(F)cc2)o1	10.8%	-3.4	-259.8*	11.5%	4.8%	1.2%
CCc1c(C)nc2[nH]ncn2c1=O	5.9%	-6.2	30.8	-3.9%	2.8%	3.4%
CNc1ccc(/C=C(\CCC(=O)O)c2nc3ccccc3s2)cc1[N+](=O)[O-]	?	-3.3	-17.9	4.6%	-6.9%	44.7µM*
CO[C@@H]1CN(C)C(=O)c2ccc(NS(=O)(=O)c3c(C)noc3C)cc2OC[C@@H](C)NC[C@@H]1C	-0.9%	.	.	-0.1%	17.0%	17.6%
O=C(NC(=S)Nc1ccc2oc(=O)ccc2c1)c1cccc(Cl)c1	-8.9%	-28.0	-3.5	7.2%	0.8%	-21.3%
Cc1cc(C)nc(SCC(=O)NC2CCCCC2C)n1 (stereo not given)	14.9%	0.8	-5.1	8.1%	-28.5%	4.6%
COc1ccc(S(=O)(=O)NCC(=O)N(CC(=O)NCC2CCCO2)c2c(C)cccc2C)cc1 (stereo not given)	5.3%	-73.7*	2.0	10.0%	-10.2%	-27.4%
CN(C)C(=O)CNC(=O)CN1C(=O)NC2(CCCc3sccc32)C1=O (stereo not given)	1.6%	2.1	-13.8	8.9%	1.2%	-4.7%
CCc1ccc(NC(=O)CSc2nc3ccccc3c(=O)n2CCCN2CCC(C)CC2)cc1	-2.2%	-97.2*	-135.5*	-7.5%	-16.2%	-26.7%
O=C(Nc1ccc(S(=O)(=O)N2CCCC2)cc1)C1CCN(S(=O)(=O)c2ccc(F)cc2)CC1	9.4%	-105.5*	-2.0	2.7%	-14.3%	-13.0%
CCC[C@@H]1CCCO[C@@](C(=O)NCc2cc(C)n(C)n2)(C(F)(F)F)C1	14.9%	5.5	0.1	4.4%	7.0%	-25.9%
Clc1ccc(CON/C=N/c2ncnc3sccc23)cc1	18.2%	-6.6	-3.5	7.94µM*	-15.2%	-21.2%
CCOC(=O)c1ccc(N2C(=O)C3C(/C=C/c4ccccc4)OC4(C(=O)c5ccccc5C4=O)C3C2=O)cc1 (stereo not given)	3.4%	1.9	-3.8	14.0%	-2.0%	100µM*
Nc1[nH]n2c(=O)cc(-c3ccccc3)nc2c1N=Nc1ccc(S(N)(=O)=O)cc1	2.7%	-2.8	0.9	-7.2%	-11.2%	?
Cc1ccc(S(=O)(=O)NN2C(=O)/C(=C/c3ccccn3)SC2=S)cc1	1.4%	7.6	-3.4	10.6%	-2.2%	-20.2%
Cc1ccc(C(C)C)c(OCC(O)CN2CCc3ccccc3C2)c1 (stereo not given)	-4.8%	0.6	-112.9*	0.4%	-20.5%	?
O=C1CSC(=Nc2cccc(Cl)c2Cl)N1	-5.9%	8.3	0.9	-8.3%	3.6%	-2.9%
Cc1ccc(S(=O)(=O)NC(=O)C2(C)CCN2C(=O)Cc2ccc(Cl)cc2Cl)nc1 (stereo not given)	-9.3%	.	.	3.5%	-2.5%	-3.5%
O=[N+]([O-])c1ccc(OCCN2CCNCC2)cc1	-5.1%	-74.1*	-38.4	-5.3%	21.8%	-18.7%
CC1(NC(=O)c2cccc(S(=O)(=O)N3CCN(c4ccc(F)cc4)CC3)c2)CCS(=O)(=O)C1 (stereo not given)	2.2%	-10.4	-15.6	4.4%	-7.0%	-28.7%
COC(=O)c1ccc(C(=O)OC)c(NC(=O)CN(c2ccc3c(c2)OCO3)S(C)(=O)=O)c1	9.0%	-132.1*	-9.3	9.9%	-3.4%	-1.8%
COc1ccc(N2CCN(CCCNC(=O)c3ccc(CS(=O)(=O)c4ccc(Cl)cc4)o3)CC2)cc1	-13.9%	-99.4*	-20.6	9.8%	1.2%	-11.0%
SMILES	EPAC1 ag	KCNH2 3.1 inh	hERG WT inh	EPAC2 agonist	EPAC2 antagonist	EPAC1 antag
COC(=O)[C@@]12C[C@@H](CC(=O)N3CCC(c4ccccc4)CC3)C(=O)N(Cc3cccc4ccccc34)C1=CCC(C)(C)C2	-2.2%	.	.	5.3%	-9.3%	-4.6%
COc1ccc(NC(=O)C(c2ccc(C#N)cc2)n2c(=O)c(-c3cc4ccccc4[nH]3)nc3ccccc32)cc1 (stereo not given)	-5.9%	.	.	6.6%	3.3%	-17.1%
Cc1nc(NC(=O)CSc2nnc(C)n2CC2CCCO2)sc1C (stereo not given)	-0.3%	15.1	-188.1*	4.0%	-3.8%	-21.6%
CC(C)(C)NCC(O)(c1ccc(Cl)cc1)c1ccc(Cl)cc1	2.0%	2.4	-8.8	8.6%	2.1%	-1.9%
CC1=NN(C(=O)Cn2nc([N+](=O)[O-])c(Br)c2C)C(O)(C(F)(F)F)C1 (stereo not given)	8.4%	3.5	-9.3	1.7%	-0.4%	1.2%
O=C1NCN(c2ccccc2)C12CCN(CCCC(c1ccc(F)cc1)c1ccc(F)cc1)CC2	-18.4%	1.0	-193.6*	17.1%	3.7%	-22.8%
O=C(OCC(=O)N1CCCc2ccccc21)c1cccc(S(=O)(=O)N2CCc3ccccc32)c1	2.5%	-13.0	-5.8	0.2%	-0.3%	3.6%
Cc1cccc(Oc2ccc(NC(=O)C3=CC=CN4CCS(=O)(=O)N=C34)cc2)c1	12.7%	-26.5	-1.8	26.6%	-30.0%	0.6%
Cc1ccc(S(=O)(=O)N=S(CCO)CCO)cc1	7.8%	11.1	1.3	4.1%	5.4%	-19.5%
CC(C)c1cc(Cn2c3ccccc3c(=O)n2C(C)Cn2cc(-c3ccccc3)nn2)on1 (stereo not given)	0.2%	.	.	-2.7%	6.8%	2.0%
Oc1ccc(/C=N/N2CCN(C3c4ccccc4-c4ccccc43)CC2)cc1O	23.3%	4.9	-3.3	7.6%	-0.8%	-28.7%
CCOc1ccc(Br)cc1S(=O)(=O)Nc1ccc(C(=O)OCC(=O)Nc2ccc(C#N)cc2)cc1	3.5%	-93.2*	-40.9	12.0%	-25.0%	-21.3%
Cc1ccc(N=C2NC(=O)/C(=C/C=C/c3ccco3)S2)cc1	-11.6%	.	-4.0	-2.7%	19.9%	56.2µM*
COc1ccc(-n2nc(C(=O)NCC(=O)NCCCN3CCOCC3)c3ccccc3c2=O)cc1	0.9%	7.7	-12.3	6.1%	-0.1%	-10.2%
CC(=O)Nc1c2c3c(cccc3n(C)c1=O)C(=O)c1ccccc1-2	4.7%	-4.6	-2.8	1.0%	13.4%	8.6%
COC(=O)CC(NC(=O)c1cccs1)c1ccc(OC)c(OC)c1 (stereo not given)	-3.5%	7.9	-11.1	5.1%	14.3%	-2.9%
CN(C)c1ncc(CN2CCC(CO)(CCCc3ccccc3)CC2)s1	1.9%	-7.0	19.6	7.6%	2.6%	-0.4%
